High-throughput results from PubChem BioAssay.
Only some compounds are listed: those with a hit (about 8.1% of all), similar ones and a draw of the others.
SW480 rereplic = induces DNA re-replication in SW480 colon adenocarcinoma cells; SW480 DNA re-replication, Hoechst DNA content imaging, 48 h; Potency, µM (doses to about 46.1 µM), for inactives: top-dose re-replication activation, usual class: activators; 340,000 compounds, 1.8% hits; note: % of control where 0% means no effect; nearly all actives have a fitted effect of over 55% in size
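Image-based DNA-content assay: after two days of treatment, nuclei were labelled with the DNA dye Hoechst and imaged, and hits were compounds raising the count of nuclei showing high fluorescence intensity.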
MCF10A rereplic = DNA re-replication induction in MCF 10a cells. MCF 10A DNA re-replication, Hoechst nuclear intensity, 48 h. Potency, µM (titrated, usually from 46.1 µM), for the others: top-dose activity, positive = re-replication, actives largely listed as activators. 350,000 compounds, 2.9% hits; note: % of control where 0% means no effect; nearly all actives have a fitted effect of over 50% in size
KB-V1 MDR tox = kills drug-selected multidrug resistant KB-V1 cells. 400,000 compounds, 3.4% hits. Potency, µM (series often up to 46.1 µM), usual class: cytotoxic. KB-V1 MDR cells viability, CellTiter-Glo, 72 h; note: % is set by controls: 0 for no effect and ±100 for the full control effect; nearly all actives have a fitted effect of over 60% in size
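Cytotoxicity toward P-gp-expressing KB-V1 cells was determined as loss of CellTiter-Glo luminescence after 72 h at 37 degrees C. Compounds were tested in quantitative HTS format across a concentration range, with curves fitted to normalized data.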
KB-3-1 cytotox = KB-3-1 parental cell cytotoxicity; KB-3-1 viability, CellTiter-Glo ATP luminescence, 72 h; Potency, µM (series often up to 46.1 µM), hits mostly cytotoxic; 400,000 compounds, 1.4% hits; note: % is set by controls: 0 for no effect and ±100 for the full control effect; nearly all actives have a fitted effect of over 60% in size
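Viability of parental KB-3-1 cells, measured by CellTiter-Glo luminescence, followed a 72 h incubation at 37 °C with pinned compounds in phenol-red-free DMEM containing 10% FBS.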
ELG1 repair inh = ELG1-dependent DNA repair inhibition. HEK293T ELG1-luciferase reporter, luminescence, 16 h; DNA damage induced by 5-fluorouridine. Potency, µM (highest dose often 46.1 µM), without a hit: at the top dose activity change, negative = inhibition, usual class: inhibitors. 330,000 compounds, 2.3% hits. AID 504467; note: % is set by controls: 0 for no effect and ±100 for the full control effect; nearly all actives have a fitted effect of over 55% in size
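HEK293T cells expressing luciferase-tagged ELG1 (2,000/well) received 5-Fluorouridine plus compound or DMSO for 16 hr at 37 °C. Luciferase was read by ONE-Glo luminescence after 30 min at room temperature.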
An asterisk follows results filed as active; i = inactive; ? = inconclusive; . = not tested or not shown; [ ] = remark or other dose. Calls come from the whole dose curve; as a rule, active = well fitted curve in the direction sought with a large enough effect; inconclusive = small, poorly fitted or top-dose-only effect, or another doubt; inactive = no such curve, though single readings can be large; an effect the other way counts as inactive or inconclusive. Potency is the fitted concentration of half-maximal effect.

SMILES	SW480 rereplic	MCF10A rereplic	KB-V1 MDR tox	KB-3-1 cytotox	ELG1 repair inh
O=C(Nc1ccccc1)c1ccc(NCC2CCCO2)c(S(=O)(=O)N2CCOCC2)c1 (stereo unspecified)	-6%	0%	?	i	23µM*
CNC1CCc2cc(OC)c(OC)c(OC)c2-c2ccc(OC)c(=O)cc21 (stereo unspecified)	0.12µM*	0.075µM*	.	.	.
O=C(CCc1nc2ccccc2c(=O)[nH]1)Nc1ccc(F)cc1	-6%	15%	i	i	?
CCc1ccc(C(=O)NN(C(=O)c2ccc(CC)cc2)C(C)(C)C)cc1	?	-46%	7.3µM*	?	-5%
CCN(CC)S(=O)(=O)c1ccc(NC(=O)CSc2cccc[n+]2[O-])cc1	-4%	12%	i	i	-8%
Nc1ccc(-c2nc3ccc(-c4nc5ccccc5o4)cc3[nH]2)cc1	4.5µM*	4µM*	i	i	-6%
COc1ccccc1NC(=S)NN1CCN(C)CC1	-5%	0%	i	i	0%
Cc1ncc(CN2CCCC(C(=O)Nc3ccc(-c4cccc(F)c4)cc3)C2)n1C (stereo unspecified)	?	23µM*	?	?	-20%
Cc1ccc(/C=C2/NC(=O)N(Cc3ccccc3)C2=O)o1	?	25%	i	i	-3%
Cc1ccccc1CN1CCN(C(C)C(=O)NCc2ccccc2)CC1 (stereo unspecified)	-5%	1%	i	i	-13%
O=C(CSc1nnnn1-c1ccccc1)CSc1nnnn1-c1ccccc1	7%	17%	i	i	?
Cc1ccc(NC(=O)c2ccc(OC(F)(F)F)cc2)cc1S(=O)(=O)N(C)C	-3%	9%	?	23µM*	?
COc1ccc(C2C=C(C34CC5CC(CC(C5)C3)C4)NC(=S)N2)cc1OC (stereo unspecified)	?	10%	18µM*	i	?
C=CCn1c(SC(C)C(=O)Nc2ccc(F)c(F)c2F)nnc1C1CC1 (stereo unspecified)	-7%	-10%	i	i	13%
COc1ccccc1N1CCN(Cc2cc(=O)c(OCC(=O)Nc3ccccc3)co2)CC1	?	10%	?	i	-23%
COc1ccc(NS(=O)(=O)c2ccc(Cl)c(NC(=O)c3ccccc3F)c2)cc1	13%	0%	.	.	?
CC(C)CCNC(=O)C1CCN(S(=O)(=O)c2cccc3nsnc23)CC1	.	.	i	i	.
Clc1ccc2c(c1)C(N1CCNCC1)Cc1ccccc1S2 (stereo unspecified)	?	?	21µM*	?	?
Cc1ccc2oc3c(c(=O)c2c1)C(c1cccc(O)c1)N(c1ccccn1)C3=O (stereo unspecified)	-2%	-4%	?	?	16µM*
c1ccc(-c2csc3ncnc(N4CCc5ccccc5C4)c23)cc1	?	?	16µM*	?	?
O=C(NCc1ccc(Cl)cc1)c1ccc(OCC2CCCO2)cc1 (stereo unspecified)	-2%	7%	16µM*	i	?
CCOC(=O)c1c(CSC(=N)N)n(-c2ccc(C)cc2)c2cc(Br)c(OC(C)=O)cc12	-5%	?	i	i	?
COc1ccc(-c2nc3scc(-c4ccccc4)n3n2)cc1	?	3%	18µM*	?	8%
Cc1nc2ccn(Cc3cccnc3)c(=O)c2cc1C(=O)N1CCN(c2ccc(F)cc2)CC1	.	.	i	i	.
O=C(Nc1nnc(C(F)(F)F)s1)c1ccc(Br)s1	2%	19%	2.9µM*	4.6µM*	?
SMILES	SW480 rereplic	MCF10A rereplic	KB-V1 MDR tox	KB-3-1 cytotox	ELG1 repair inh
CCN(CC)S(=O)(=O)c1ccc(C)c(NC(=O)CNc2cccc(S(=O)(=O)N3CCOCC3)c2)c1	-527%	?	i	i	?
CC(=O)c1ccc(NC(=O)C(C)Sc2ccccn2)cc1 (stereo unspecified)	-9%[1.84 µM]	?	i	i	?
CCOC(=O)c1c(CN2CCNCC2)nc2ccc(Cl)cc2c1-c1ccccc1	?	?	23µM*	?	.
COc1ccc([C@H]2CC(=O)C=C(c3cccc(CO)c3)C2)cc1OC	-7%	0%	i	i	?
O=C(Nc1ccccc1C(=O)Nc1nncs1)c1ccccc1	-4%	?	i	i	21µM*
CCOc1ccc(/C=N/NC(=O)c2nnn(-c3nonc3N)c2CN2CCC(C)CC2)cc1	-2%	-1%	i	i	-27%
CCN(CC)C(=O)[C@H]1C[C@H](CC(=O)NCc2cccc(C(F)(F)F)c2)C(=O)N2CCc3c([nH]c4cc(-c5ccco5)ccc34)[C@]12C	13%[9.22 µM]	?	?	15µM*	?
O=C(CSc1nc2ccccc2c(=O)n1CCC(=O)N1CCCCC1)NCc1ccccc1	-2%	18%	2.1µM*	i	15µM*
CCOC(=O)Cn1c(C)[n+](C)c2cc(Cl)c(Cl)cc21	-6%	0%	i	i	0%
NC(=S)N/N=C/c1ccc(-c2cc(Cl)cc(Cl)c2)o1	-3%	13µM*	?	i	.
COc1ccc(NC(=O)c2cc3ccccn3n2)cc1	-4%	10%	?	i	?
Fc1ccc(-n2ncc3c(Nc4cccc(Cl)c4)ncnc32)cc1	.	.	i	i	.
CNC(=S)NC12CC3CC(CC(C3)C1)C2	2%	9%	i	i	0%
COc1ccc2nc(Nc3nc(CSc4ccc(C)cc4)cc(=O)[nH]3)nc(C)c2c1	-8%	7%[9.22 µM]	i	?	?
CCOC(=O)C(C(=O)Nc1ccc(C)cc1)C1CCCCC1 (stereo unspecified)	?	28%	9.2µM*	23µM*	-24%
CCOC(=O)c1c(SC)n(-c2ccccc2)c(=S)n(-c2ccccc2)c1=O	-7%	8%	i	i	14%
NC(=O)N/N=C/c1c(Sc2nnnn2-c2ccccc2)nc2ccccn2c1=O	7.3µM*	15µM*	i	?	?
C=CCn1c(CSCc2ccccc2)nnc1SCC(=O)N1CCN(c2ccccc2)CC1	-79%	-43%	10µM*	i	?
CCn1c(N2CCN(CC(=O)c3c(C)n(C)c4ccccc34)CC2)nc2c1c(=O)[nH]c(=O)n2C	?	1%	i	i	?
CC(C)(CO)NCc1cccc(OCc2ccc(Cl)cc2)c1	1%	10%	?	?	2%
CCOC(=O)c1cc(NC(=O)N(CC)C2CCCCC2)c(C)nc1C	-2%	13%	23µM*	i	3%
